Source: PubChem BioAssay
Shown are actives, neighbours in structure and some others; about 4% of the full set was active somewhere.
HIF-2a block: HIF-2a reporter inhibitors, primary screen, luminescence, 786-0 RCC cells. 786-0 RCC cells HIF-2a reporter, luciferase luminescence, overnight. hit rate 0.72% among 360,000. inhibition, % at 18.8 µM;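 active = inhibition of the luminescence signal of 40% or more relative to plate controls, in a single-dose primary screen at 18.75 µM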
EBV LMP1 NFkB: EBV LMP1-driven NF-kappaB luciferase reporter inhibitors, primary screen, cell-based, luminescence, single point; hit rate 0.69% among 350,000; inhibition, % at 12.5 µM; LMP1-induced NF-kappaB luciferase reporter cells; AID 504558, 2011; in the data active = inhibition above about 41%;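 also: 0% = neutral control wells and 100% = reference inhibitor control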
Peg3 prom inh: Peg3 promoter-driven luciferase inhibitors, primary screen, cell-based, HeLa, luciferase luminescence | hit rate 1.7% among 360,000 | inhibition, % at 20 µM | HeLa PEG-Prom luciferase reporter, overnight;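 active = inhibition of at least 50% at 20 µM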
TROY signal inh: inhibitors of TROY-driven NF-kB signaling, primary screen, Q293 LMP1-TROYcd cells, NF-kB luciferase, uHTS. Q293 LMP1-TROYcd NF-kB luciferase reporter, 4 h. inhibition, % at 10 µM. hit rate 0.98% among 360,000. AID 1347056, 2019;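 active = compounds whose plate-normalised and pattern-corrected inhibition of the luciferase reporter signal at the single screening dose is 50% or more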
TWEAK Fn14 block: inhibitors of TWEAK-Fn14 signaling, primary screen, luciferase reporter cells, uHTS; TWEAK-stimulated Fn14 reporter cells, luciferase luminescence, 8 h; hit rate 2% among 360,000; inhibition, % at 10 µM; AID 1159606, 2016; in the data active = inhibition above about 50%
TRPM1 prom inh: inhibitors of MITF-dependent TRPM1 promoter reporter, primary screen, cell-based, SK-MEL-5, single point, luciferase; SK-MEL-5 TRPM1 promoter luciferase, 24 h; inhibition, % at 12.5 µM; hit rate 0.83% among 330,000; AID 488899, 2010;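 active = mean inhibition across replicates of 60% or more, whatever share of single replicates reaches that level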
Mdm2 MdmX conf: retested Mdm2-MdmX interaction blockers, confirmation, cell-based, luminescence, single concentration, set 2. SaOS-2 split-luciferase Mdm2/MdmX complementation. hit rate 99% among 740. shares compounds with HIF-2a block. inhibition, % at 8 µM;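 active = mean inhibition of the luminescence signal across two replicates at or above 26 percent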
Target sequence (O15151 whole entry, looked up): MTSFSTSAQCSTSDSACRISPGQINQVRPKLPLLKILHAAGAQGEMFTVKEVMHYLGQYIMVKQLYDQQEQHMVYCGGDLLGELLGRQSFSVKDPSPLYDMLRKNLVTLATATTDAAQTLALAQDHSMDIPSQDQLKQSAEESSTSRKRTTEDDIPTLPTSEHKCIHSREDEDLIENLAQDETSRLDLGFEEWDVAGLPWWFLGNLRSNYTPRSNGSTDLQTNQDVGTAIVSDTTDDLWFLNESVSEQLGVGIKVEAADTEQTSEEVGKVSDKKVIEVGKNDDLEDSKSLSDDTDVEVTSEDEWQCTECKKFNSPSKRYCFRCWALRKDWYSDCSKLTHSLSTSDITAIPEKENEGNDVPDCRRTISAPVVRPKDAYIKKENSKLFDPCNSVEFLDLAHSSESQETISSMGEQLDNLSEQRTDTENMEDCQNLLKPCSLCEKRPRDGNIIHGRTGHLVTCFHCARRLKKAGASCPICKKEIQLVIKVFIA
Target sequence (Q00987 whole entry, looked up): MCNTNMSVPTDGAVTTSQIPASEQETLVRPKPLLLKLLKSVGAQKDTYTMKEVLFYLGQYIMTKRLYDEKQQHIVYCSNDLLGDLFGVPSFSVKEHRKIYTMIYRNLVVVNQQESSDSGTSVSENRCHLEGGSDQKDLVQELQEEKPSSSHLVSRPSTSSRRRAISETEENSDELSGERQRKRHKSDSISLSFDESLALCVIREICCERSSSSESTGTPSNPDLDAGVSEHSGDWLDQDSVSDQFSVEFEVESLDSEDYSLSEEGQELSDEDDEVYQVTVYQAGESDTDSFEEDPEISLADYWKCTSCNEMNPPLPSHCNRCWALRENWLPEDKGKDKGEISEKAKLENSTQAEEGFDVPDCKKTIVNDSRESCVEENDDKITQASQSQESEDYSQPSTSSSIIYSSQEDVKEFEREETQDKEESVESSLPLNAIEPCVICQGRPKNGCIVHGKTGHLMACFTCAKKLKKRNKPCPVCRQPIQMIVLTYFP
HIF-2a inh conf: HIF-2a reporter inhibitor retest, confirmation, luminescence, 786-0 RCC cells; shares compounds with HIF-2a block; HIF-2a luciferase reporter luminescence, overnight; inhibition, % at 18.8 µM; hit rate 56% among 1,800; AID 651580, 2012;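 active = mean inhibition across four replicates of at least 40 percent at the single tested concentration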
HIF-1a cs: HIF-1a luciferase reporter signal reduction – MiaPaCa-2 cells, single concentration, counter-screen for HIF-2a inhibitor project, confirmation; MiaPaCa-2 HIF-1a luciferase reporter, desferoxamine, overnight; shares compounds with HIF-2a block; hit rate 72% among 1,800; inhibition, % at 18.8 µM;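 active = mean inhibition of the reporter signal across four replicates at the single tested dose of 50% or more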
* marks the source's active call; other numbers are inactive results; x = not tested or not shown.

SMILES | HIF-2a block | EBV LMP1 NFkB | Peg3 prom inh | TROY signal inh | TWEAK Fn14 block | TRPM1 prom inh | HIF-2a inh conf | HIF-1a cs | others
Cc1cc(C(=O)NNC(=O)c2ccc(C)c([N+](=O)[O-])c2)c(C)o1 | 7.4 | 3.6 | 5.8 | 1.1 | -1.0 | -2.1 | x | x
Cc1ccc(NC(=O)NC(=O)N(C(C)C)S(=O)(=O)c2ccc(C)cc2)cc1 | -19.4 | -6.8 | -17.1 | -25.9 | -4.8 | -18.6 | x | x
COc1ccc(/C=C2\C(=O)ON=C2c2ccccc2)cc1OC | 22.4 | -4.1 | 37.7 | -11.9 | 1.1 | x | x | x
N=c1c2c(-c3ccccc3)c(-c3ccccc3)n(Cc3ccco3)c2ncn1CCCN1CCOCC1 | 6.8 | -12.4 | 99.1* | -8.1 | -2.0 | 2.9 | x | x | Mdm2 MdmX conf=102.0*
CC1CCCCN1S(=O)(=O)c1cccc2nonc12 (stereo not drawn) | 18.8 | -3.2 | 25.1 | 6.3 | -17.5 | -2.5 | x | x
O=C(OCn1ncc(Cl)c(Cl)c1=O)c1ccc(F)cc1 | x | x | x | x | x | x | x | x | Mdm2 MdmX conf=103.5*
CCOc1ccc(N=C2SC(C(=O)Nc3ccccc3C#N)C(N)=C2C(=O)Nc2ccc(Cl)cc2)cc1 (stereo not drawn) | -18.5 | -5.2 | 0.1 | 25.1 | -19.1 | 6.7 | x | x
CN(C)c1ccc(-c2ccnc3c2CC(C)(C(=O)NCC2CC2)O3)cc1 (stereo not drawn) | 13.8 | x | 18.6 | 11.3 | -14.8 | x | x | x
Cc1ccc(NC(=O)Cn2ncc(Cl)c(Cl)c2=O)cc1S(=O)(=O)N1CCCCC1 | 93.8* | -12.4 | 106.6* | 84.3* | 85.8* | 97.2* | 56.9* | 103.1* | Mdm2 MdmX conf=103.2*
CN(C)c1ncnc2c1ncn2C1OC(CO)C(O)C1O (stereo not drawn) | 52.0* | 35.9 | 27.6 | -77.0 | -1.4 | 42.0 | 26.1 | 42.2
O=C(Nc1cccc(C(F)(F)F)c1)Nc1ccc(N2CCCC2)c(S(=O)(=O)Nc2ccccc2Cl)c1 | -4.1 | 22.3 | 63.7* | 40.5 | 80.3* | 71.9* | x | x | Mdm2 MdmX conf=102.0*
COC(=O)CCCNC(=O)CCc1nnc(-c2ccc(-c3ccccc3)cc2)o1 | 48.2* | 7.8 | -90.2 | -32.0 | 0.8 | 17.4 | 52.4* | 26.3
CC(C)c1ccccc1NC(=S)NCC1(N(C)C)CCCCC1 | 5.2 | 9.7 | 0.5 | 12.1 | 9.1 | -3.4 | x | x
O=C(NCCN1CCOCC1)c1ccc(Cl)c(S(=O)(=O)N2CCCC2)c1 | -7.1 | 1.0 | 23.5 | 8.8 | 26.8 | 9.5 | x | x
N/C(=C\C(=O)c1cc(Cl)ccc1O)C(Cl)(Cl)Cl | 24.9 | -5.9 | 29.2 | 7.5 | 67.3* | 51.3 | x | x | Mdm2 MdmX conf=103.5*
Cc1c(-c2ccccc2)oc2c(C(=O)N3CCN(c4ccc([N+](=O)[O-])cc4)CC3)cccc2c1=O | 27.0 | 32.1 | 1.9 | 42.3 | 75.4* | -18.8 | x | x | Mdm2 MdmX conf=87.0*
COc1ccc(OC)c2sc(N(CCN(C)C)C(=O)/C=C/c3cccs3)nc12 | 78.0* | 2.5 | 104.4* | -22.8 | -45.4 | 66.6* | 18.2 | 71.5*
COc1ccc(CN2CCC2(C)C(=O)NCc2ccc3c(c2)OCO3)c2ccccc12 (stereo not drawn) | 12.1 | x | 19.3 | 33.2 | -6.9 | x | x | x
Cc1ccc(C2=NN(C(=O)CCl)C(c3cccs3)C2)o1 (stereo not drawn) | 83.9* | 35.1 | 60.1* | -43.7 | 48.4 | 73.2* | 2.0 | 50.6* | Mdm2 MdmX conf=101.0*
CC(Oc1cccnc1[N+](=O)[O-])C(=O)N1CCc2ccccc21 (stereo not drawn) | 6.4 | 6.6 | 1.8 | -5.1 | -2.3 | -3.9 | x | x
CCOC(=O)C1CCCN(C(=O)COc2ccc(C(C)(C)C)cc2)CC1 (stereo not drawn) | 47.3* | x | -18.4 | -4.8 | -7.2 | x | 58.0* | -26.7
CC(Cl)C(=O)N1c2ccccc2CCc2ccccc21 (stereo not drawn) | 19.6 | 3.2 | 25.5 | 22.5 | -1.2 | -6.1 | x | x
O=C1Nc2cccnc2N(C(=O)CCl)c2ccccc21 | 41.9* | -52.3 | 63.1* | -4.1 | 30.2 | 43.5 | 8.7 | 5.5
N#CC(c1cccc(Cl)c1)c1ccc2c(C(F)(F)F)cc(C(F)(F)F)nc2n1 (stereo not drawn) | 14.2 | 34.7 | 56.9* | 64.5* | 45.2 | 74.0* | x | x | Mdm2 MdmX conf=101.7*
O=C(c1ccc(Br)cc1)C(CN1CCOCC1)c1ccccc1 (stereo not drawn) | 70.1* | -8.4 | 49.9 | -0.3 | 57.7* | 40.1 | -10.3 | -31.2
SMILES | HIF-2a block | EBV LMP1 NFkB | Peg3 prom inh | TROY signal inh | TWEAK Fn14 block | TRPM1 prom inh | HIF-2a inh conf | HIF-1a cs | others
CCc1ccc(S(=O)(=O)Nc2ccc(-c3ccc4nncn4n3)cc2)s1 | 42.2* | 7.3 | 26.8 | -10.9 | -6.3 | 8.8 | 0.1 | -40.4
CC(=O)Nc1ccc(S(=O)(=O)N(C)CC(=O)OCC(=O)Nc2cc(C)on2)cc1 | 4.8 | 5.8 | -3.0 | 3.3 | -0.2 | -3.0 | x | x
COC(=O)C1CCN(C(=O)CSc2ccccc2)CC1 | 7.3 | 3.5 | -0.2 | -2.8 | 6.5 | 1.3 | x | x
O=C(Nc1cc(C(F)(F)F)cc(C(F)(F)F)c1)Nc1cnn(-c2ccc([N+](=O)[O-])cc2)c1C(F)(F)F | 56.8* | 57.1* | 96.0* | 11.3 | 23.1 | 69.8* | 6.8 | 106.1* | Mdm2 MdmX conf=103.0*
CCN(CC)CCCN=C1N[C@@H](c2cccc(F)c2)C(C(=O)OC)=C(C)N1Cc1ccccc1 | 8.1 | -22.9 | 96.9* | 1.1 | -13.3 | 94.5* | x | x | Mdm2 MdmX conf=102.2*
CC(=O)Nc1cccc(NC(=O)C2CCCN2C(=O)Nc2cccc(C)c2)c1 (stereo not drawn) | 14.7 | -3.6 | -9.5 | -1.0 | -0.3 | 23.2 | x | x
CCN1CCCC1CNC(=O)C1CCN(Cc2nc(-c3cccc(Br)c3)oc2C)CC1 (stereo not drawn) | 66.0* | -15.9 | 90.9* | -2.7 | -76.0 | 59.3 | 18.8 | 104.0*
COc1cc(/C=C/c2nc3ccccc3s2)cc(OC)c1O | -149.0 | 6.7 | -217.4 | 27.2 | 1.9 | -36.8 | x | x
Cc1ccc(C(CC(=O)O)NC(=O)CN2C(=O)c3ccccc3C2=O)cc1 (stereo not drawn) | 4.4 | -7.1 | 4.9 | -1.0 | 20.9 | 7.5 | x | x
COc1ccc2cc3c(N)nn(C(=O)c4ccc(Cl)c([N+](=O)[O-])c4)c3nc2c1 | 0.8 | 19.4 | -1.1 | 21.8 | 54.7* | -1.2 | x | x | Mdm2 MdmX conf=96.5*
O=C1OC(CN2CCOCC2)CN1N=Cc1ccc([N+](=O)[O-])o1 (stereo not drawn) | -5.1 | -8.7 | -9.9 | -10.4 | 9.0 | -1.7 | x | x
